SMILES strings stand for the structures. This is part of a sample that, as a whole, favours compounds with a hit. Of some 83,000 tested, about 20% had one in any assay.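 For each line, cells grew in 96-well plates with the test compound present at a single concentration for 48 hours.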 The source made the active and inactive calls.

In the assay the test system is SK-MEL-5 melanoma. Put plainly: NCI-60 one-dose screen, 48 h (100 = growth as untreated, 0 = no growth, -100 = all killed). The settings on record: 10 µM unless noted. Here is the method: Growth inhibition of the SK-MEL-5 human tumor cell line is measured as a screen for anti-cancer activity. Cells are grown in 96 well plates and exposed to the test compound for 48 hours. Compounds are tested at a single concentration, which is 10^-5 M for most compounds. The reported endpoint is percent growth (GI% or GIPRCNT), where numbers from 0 - 100% represent growth inhibition, and numbers from -100% - 0 represent cell death. For example, a value of 40 represents 60% growth inhibition. A value of 0 means no net growth occurred over the course of the experiment. A value of -40 indicates 40% of cells at the beginning of the experiment died by the end of the experiment. A value of -100 means all cells are dead at the end of the experiment.
NCI-60 Human Tumor Cell Lines Screen was performed using the standard one-dose NCI protocol, which is described in more detail at https://dtp.cancer.gov/discovery_development/nci-60/default.htm.
Compounds with GIPRCNT values below 10 were considered active. Activity score was based on GIPRCNT using the following formula: […]
Score is 0 for GIPRCNT values of 100 or above, 50 for GIPRCNT values of 0, and 100 for GIPRCNT values of -100.
As to `FC(F)(F)c1cc(CNc2ncc(Br)c(Cl)n2)cc(C(F)(F)F)c1`, the growth was 97.3% (inactive).
For `CCOC(=O)c1cn2c3c(cc(F)cc3c1=O)C(CC)c1ccccc1C2` (stereo not given), the growth is 63.7% (inactive).
With `COc1cccc2c(=O)c3c(sc12)c(NCCN(C)C)nc1ccccc13`, the growth was 32.9% (inactive).
Consider `O=C(N/N=C/c1ccc(OC(F)F)c(OC2CCCC2)c1)c1cnn2c1NC(c1ccccc1)C2` (stereo not given), for which the growth is 70.9% (inactive).
As for `C=CC[P+](c1ccccc1)(c1ccccc1)c1ccccc1`, the figure is 33.4% (inactive); as for `COc1cc(C(=O)/C=C/c2c(-c3cccs3)nc3sccn23)cc(OC)c1OC`, -37.9% (active).
To `COc1ccc(/C=C/C(=O)N2CCC(O)CC2)cc1OC1CCCC1` belongs 99.3% (inactive); to `C=C1CC[C@@H]2[C@@](C)(CCC[C@]2(C)C(=O)O)[C@@H]1CC[C@H](CO)CCO`, 112% (inactive); to `Cc1nc2cc(Nc3nc(NCCN)nc(Nc4ccc(F)cc4)n3)ccc2n1Cc1ccccc1`, 86.6% (inactive).
`COc1cccc(C2C3=C(COC3=O)N(CCO)c3cc4c(cc32)CCC4)c1` (stereo not given): the growth is -16.2% (active).
`COc1ccccc1CNCCCCCCCCCCCCN1C(=O)c2ccc3c4c(ccc(c24)C1=O)C(=O)N(CCCCCCCCCCCCNCc1ccccc1OC)C3=O`: the growth is 78.4% (inactive).
As for `O=C(N/N=C/c1ccc2c(c1)OCO2)c1cnn2c1NC(c1ccccc1)C2` (stereo not given), the growth is 37.3% (inactive).
Turning to `Cc1ccc(N(CSc2ccc(Cl)cc2)CSc2ccc(Cl)cc2)cc1`, the growth was 65.5% (inactive).
In the case of `CC(=O)Nc1ccc(Sc2ccc([N+](=O)[O-])o2)cc1`, the growth is 59.5% (inactive).
As to `O=C1c2cc(S(=O)(=O)O)ccc2C(=O)c2c1cccc2[N+](=O)[O-]`, the growth is 114% (inactive).
Regarding `Cc1nn(CC(=O)O)c2c1C(=O)CC(C)(C)C2`, the growth is 115% (inactive).
To `CCCCOC(=O)C1OC(Oc2ccc3c(C)cc(=O)oc3c2)[C@@H](OC(C)=O)C(OC(C)=O)C1OC(C)=O` (stereo not given in full) belongs 101% (inactive); to `CC(C)(C)[Si](C)(C)OC1[C@@H](COC(=O)NC(=O)CCl)O[C@@H](n2cnc3c(N)ncnc32)[C@H]1O[Si](C)(C)C(C)(C)C` (stereo not given in full), 61.4% (inactive); to `Nc1nc(-c2ccnc(Cl)c2)nn1-c1nc2ccccc2s1`, 106% (inactive).
On to `O=C1CC(c2ccsc2)c2snc(-c3ccc(Cl)cc3)c2N1` (stereo not given), for which the growth is 18.1% (inactive).
As for `Cc1nc2ccc(Cl)cc2n1C`, the figure is 99.6% (inactive).
In the case of `N#C/C(=C\c1ccc[nH]1)c1cc2ccccc2[nH]1`, the growth is 57.2% (inactive).
For the compound `O=C1C(Cl)=C(NCCCN2CCOCC2)C(=O)c2ccccc21`, the growth is 67.5% (inactive).
To `CC(C)(C)[Si](C)(C)OC1[C@@H](CNC(=O)NC(=O)CCl)O[C@@H](n2cnc3c(N)ncnc32)[C@H]1O[Si](C)(C)C(C)(C)C` (stereo not given in full) belongs 90.6% (inactive).
Take `O=C(CCc1nnc2sc(/C=C\c3ccccc3)nn12)c1nc2ccccc2[nH]1`: the growth is 75.9% (inactive).
For `CC(=O)Nc1ccc(S(=O)(=O)N/N=C\c2ccc(Cl)c(Cl)c2)cc1`, the growth was 104% (inactive).
Regarding `COc1ccc(OC)c2ncccc12`, the growth was 102% (inactive).
Take `CCC12CCC3c4ccc(O)cc4CCC3C1CC(O)C2O` (stereo not given): the growth was 63.4% (inactive).
For the compound `O=C1Nc2ccc(Cl)cc2/C1=N/N=C(c1ccccc1)c1ccccc1`, the growth is 99% (inactive).
As for `O=c1c2c(=NCCN3CCCC3)cc3c(=O)n(CCCN4CCOCC4)c(=O)c4ccc(c(O)n1CCCN1CCOCC1)c2c4-3`, the figure is -14.9% (active); as for `OB(O)c1ccccc1`, 113% (inactive); as for `O=C1CN2CCC1C/C2=C\c1ccnc2c(Cl)cccc12` (stereo not given), 108% (inactive).
For `CC1CCCCN1S(=O)(=O)c1ccc(CN=C=S)cc1` (stereo not given), the growth was 91.5% (inactive).
To `COc1ccc(CSc2nc3cc(OC)c(OC)cc3c(=O)n2-c2ccc(Cl)cc2)cc1` belongs 95.4% (inactive); to `COc1ccc(-n2ncc3c2ccc2cc(S(=O)(=O)c4ccccc4)c(=O)n(C)c23)cc1`, 95.9% (inactive).
As for `COc1ccc(-c2c(-c3cc4c(c(OC)c3OC)OCO4)noc2N)cc1`, the figure is 16.5% (inactive); as for `O=[N+]([O-])c1cc2c(cc1Br)C1C(C3C2C(Cl)(Cl)C(Cl)=C(Cl)C3(Cl)Cl)C(Cl)(Cl)C(Cl)=C(Cl)C1(Cl)Cl` (stereo not given), 102% (inactive); as for `CSc1nnc(-c2sc3nnc(-c4ccccc4)c(-c4ccccc4)c3c2O)o1`, 83.5% (inactive).
To `FCOC(C(F)(F)F)C(F)(F)F` belongs 103% (inactive); to `COC(=O)/C=C1/CCC2C3CCC4=CC(=O)C(Br)CC4(C)C3C(=O)CC12C` (stereo not given), 57.4% (inactive).

The values above are taken from PubChem BioAssay (NCI).
